Compound activity as filed in PubChem BioAssay.
G9a inh: inhibitors of human histone lysine methyltransferase G9a. Potency, µM (highest dose often 102 µM), without a hit: at the top dose activity, negative = inhibition, hits mostly inhibitors. Q96KQ7. 350,000 compounds, 8.8% hits. G9a H3K9 monomethylation, AlphaScreen, 2 h; also: % is scaled to controls: 0 for no effect and ±100 for the full control effect; nearly all actives have a fitted effect of over 75% in size
Target sequence (Q96KQ7 913-1193 limits assumed): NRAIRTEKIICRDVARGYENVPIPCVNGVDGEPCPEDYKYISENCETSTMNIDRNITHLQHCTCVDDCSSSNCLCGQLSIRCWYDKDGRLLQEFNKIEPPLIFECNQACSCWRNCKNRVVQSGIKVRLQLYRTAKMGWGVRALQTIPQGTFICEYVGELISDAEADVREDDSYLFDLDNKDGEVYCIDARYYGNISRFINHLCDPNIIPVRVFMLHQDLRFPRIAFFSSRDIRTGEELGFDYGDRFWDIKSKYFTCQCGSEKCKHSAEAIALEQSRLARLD
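Methyltransferase reactions run at room temperature for 2 h (20 nM enzyme, 500 nM biotin-H3K9 peptide, 20 uM SAM) after a 15 min compound preincubation; product detected by AlphaScreen beads and anti-H3K9me1 antibody.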
BAZ2B inh: inhibitors of human BAZ2B bromodomain; Q9UIF8; AlphaScreen BAZ2B-H3K14Ac peptide displacement; Potency, µM (series often up to 114 µM), for the others: at the highest dose activity change, negative = inhibition, usual class: inhibitors; 360,000 compounds, 4.4% hits; AID 504333; also: % is scaled to controls: 0 for no effect and ±100 for the full control effect; nearly all actives have a fitted effect of over 60% in size
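Complex of BAZ2B and biotin-H3K14Ac (50 nM apiece) forms over 30 min at RT, then faces library compounds up to 110 uM for another 30 min; AlphaScreen beads added, 20 min dark incubation, luminescence read.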
HP1b chromo inh: blocks HP1-beta chromodomain binding to methylated histone tails; P83916; AlphaScreen HP1-beta / biotin-H3K9me3 peptide binding; Potency, µM (series often up to 114 µM), without a hit: at the top dose activity change, negative = inhibition, actives largely listed as inhibitors; 390,000 compounds, 0.56% hits; also: nearly all actives have a fitted effect of over 70% in size
Target sequence (P83916 whole entry, looked up): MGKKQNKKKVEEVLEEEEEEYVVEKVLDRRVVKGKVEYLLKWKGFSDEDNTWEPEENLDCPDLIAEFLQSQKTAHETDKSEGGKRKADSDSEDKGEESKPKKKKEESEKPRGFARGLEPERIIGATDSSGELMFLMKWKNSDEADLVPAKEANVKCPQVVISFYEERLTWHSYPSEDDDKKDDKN
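HP1-beta protein (50 nM final) preincubated 30 min at room temperature with biotinylated H3(1-18)K9me3 peptide (50 nM) in PBS pH 7.4, 0.01% Tween-20, then compound added for 30 min. AlphaScreen streptavidin donor/nickel chelate acceptor beads (10 ug/mL final), 30 min dark, luminescence read.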
JMJD2A Tudor inh: inhibitors of human JMJD2A Tudor domain; AlphaScreen JMJD2A-Tudor / H3K4me3 peptide binding; Potency, µM (top dose mostly 114 µM), inactives show at the top dose activity change, negative = inhibition, actives largely listed as inhibitors; O75164; 390,000 compounds, 4.4% hits; also: % is scaled to controls: 0 for no effect and ±100 for the full control effect; nearly all actives have a fitted effect of over 50% in size
Sfp inh: inhibitors of Bacillus subtilis Sfp phosphopantetheinyl transferase | Q9F4F7 | Biochemical Sfp PPTase activity, qHTS | Potency, µM, for the others: largest response in the series, negative = inhibition, hits mostly inhibitors | 310,000 compounds, 3.5% hits | AID 1490;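 also: the enzyme is Sfp with the accession as filed and its product quenches rhodamine fluorescence; 0% = enzyme reaction without inhibitor and -100% = no enzyme wells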
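Fluorescence-quenching assay with 15 nM Sfp, 5 uM rhodamine-CoA and 12.5 uM BHQ-2-labelled ybbR peptide in pH 7.6 Hepes/MgCl2 buffer. Enzyme was pre-incubated with compound for 15 min at room temperature. Rate was taken from the 30-min fluorescence change (525/598 nm).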
* marks the source's active call; other numbers are inactive results; u = inconclusive; x = not tested or not shown; [ ] = dose if it differs, or a comment. In the library only some 12% were active in any assay of this set; here they are far more common. Calls follow the shape of the dose curve; as a rule, active = well fitted curve in the direction sought with a large enough effect; inconclusive = small, poorly fitted or top-dose-only effect, or another doubt; inactive = no such curve, though single readings can be large; an effect the other way counts as inactive or inconclusive. Potency is read from the fitted curve at half-maximal effect.

SMILES	G9a inh	BAZ2B inh	HP1b chromo inh	JMJD2A Tudor inh	Sfp inh
O=C(CSc1nc(-c2cccs2)nc2cc(=O)[nH]n12)Nc1ccc(F)cc1	25.9%[59 µM]	-4.3%	21.0%	-16.6%	x
COCc1c(Br)c(C)nc2sc3c(=O)[nH]nnc3c12	35.5µM*	56.2µM*	28.8%	-13.6%	-27.6%
CN(c1ccccc1)c1ccc(/C=N/N2CCOCC2)cc1	u	50.1µM*	50.1µM*	44.7µM*	-14.8%
CCc1c(C)sc(NC(=O)Cn2nc(C)c([N+](=O)[O-])c2C)c1C(N)=O	3.55µM*	-30.6%	u	-18.8%	11.2µM*
CCN(CC)C(=O)C1CCCN(c2ccc([N+](=O)[O-])cc2/C=N/NC(=O)c2cccc(O)c2)C1 (stereo not drawn)	u	-31.9%	-8.6%	-26.4%	-8.6%
NC(=O)N/N=C/c1ccc([N+](=O)[O-])o1	-33.1%[59 µM]	0.6%	59.1%	-4.3%	-22.8%
COc1ccc(-c2[nH]ncc2CNC(C)c2cn(C)nc2C)c(F)c1 (stereo not drawn)	-3.7%	0.6%	66.3%	-18.8%	13.0%
CN(CC(=O)Nc1ccc(F)cc1)C(=O)COC(=O)C1CCN(c2ccc(C(F)(F)F)cn2)CC1	79.4µM*	-5.1%	30.1%	-41.4%	x
CCCOc1ccc(-c2csc(NC(=O)CN3C(=O)CCC3=O)n2)cc1	-0.8%[59 µM]	-0.3%	14.7%	-5.1%	3.6%
CC1Cc2ccccc2N1C(=O)c1cnc2n(c1=O)CCS2 (stereo not drawn)	44.7µM*	7.3%	33.7%	-6.9%	-3.5%
Cc1nc(C)c(CCNC(=O)c2cccc(Cl)c2)s1	79.4µM*	10.2%	17.8%	2.1%	-1.8%
CCC(c1nnnn1C(C)(C)C)N1CCN(Cc2ccccc2OC)CC1 (stereo not drawn)	u	-18.1%	15.2%	-10.0%	12.2%
C/C(=N\Nc1nc(C)cc(=O)[nH]1)C1CC1	7.94µM*	16.1%	40.5%	17.8µM*	39.8µM*
CCC(C)c1ccccc1OCCCN(C)Cc1ccccc1 (stereo not drawn)	11.2µM*	u	16.8%	7.08µM*	-0.7%
COc1ccc(S(=O)(=O)N2CCCCC2)cc1NC(=O)c1ccc(=O)[nH]c1	2.9%	-7.4%	51.6%	1.5%[57.1 µM]	6.3%
Cc1ccc(NC(=O)CN(C)C(=O)Cc2coc3cc(C)c(C)cc23)cc1	x	x	12.2%	-23.0%	x
OC(CNCCc1ccc(Cl)cc1)COCc1ccco1 (stereo not drawn)	22.4µM*	u	u	7.08µM*	-27.0%
CCN(CC)CCNCc1cc(Br)ccc1OCC(=O)NCc1ccccc1	-43.2%[59 µM]	u	37.9%	-13.7%	-27.9%
C/C=C/c1ccc(OCCCCOc2ccc(OC)cc2)c(OC)c1	75.0%[59 µM]	42.7%	27.5%	21.6%	u
Cc1ccc(N(Cc2cc3cccc(C)c3[nH]c2=O)S(=O)(=O)c2ccccc2)c(C)c1	u	u	-13.4%	u	2.1%
O=S(=O)(c1ccccc1)N1CCN(C(=S)NCCCN2CCOCC2)CC1	u	-10.6%	28.6%	-8.6%	-25.7%
O=S(=O)(c1ccccc1)N1CCC(O)(CSc2ccc(Cl)cc2)CC1	44.1%[59 µM]	-5.4%	55.2%	-4.8%	7.2%
Cc1nnc(SCC2=C(C(=O)O)N3C(=O)C(NC(=O)c4cc(F)c(F)cc4Cl)C3SC2)s1 (stereo not drawn)	28.2µM*	79.4µM*	9.5%	-25.8%	50.1µM*
CCOC(=O)C1(CCOC)CCN(C(=O)Cc2ccsc2)CC1	31.6%	8.3%	19.1%	-10.0%	11.7%
O=C1c2ccccc2C(=O)N1c1ccccc1	x	x	22.5%	-14.3%	x
SMILES	G9a inh	BAZ2B inh	HP1b chromo inh	JMJD2A Tudor inh	Sfp inh
CS(=O)(=O)N1N=C(c2cccs2)CC1c1ccco1 (stereo not drawn)	6.3%[12.7 µM]	u	16.3%	-29.1%	10µM*
O=C(CNc1ccccc1)c1ccc([N+](=O)[O-])cc1	4.47µM*	u	-16.8%	-33.3%	50.1µM*
CNc1oc(-c2ccccc2)nc1S(=O)(=O)c1ccc(C)cc1	u	-20.4%	32.5%	-17.2%	1.5%
CCOc1ccc(S(=O)(=O)NCCC(=O)OCC(=O)c2ccc[nH]2)cc1	1.0%	x	31.9%	-10.4%	7.5%
CCN1CCN(CC(O)COc2cccc(OC)c2)CC1 (stereo not drawn)	56.2µM*	-3.8%	25.1%	-28.7%	11.4%
COc1ccc2[nH]c3c(=O)n(CCCCC(=O)N4CCC(C(N)=O)CC4)c(=S)[nH]c3c2c1	u	-8.8%	26.4%	3.55µM*	-21.0%
CC(=O)OCC1(C)CN(c2ccccc2)NC1=O (stereo not drawn)	14.1µM*	-21.6%	15.5%	-9.2%	-45.9%
CCn1c(C(C)NC(=O)c2ccc(Cl)cc2)n[nH]c1=S (stereo not drawn)	u	-18.1%	-9.1%	10µM*	u
O=C(Nc1cccc(C(=O)N2CCOCC2)c1)C1CC1	x	x	23.0%	-10.1%	x
CC1(C(=O)Nc2cccc(C(F)(F)F)c2)CO1 (stereo not drawn)	-3.1%	0.3%	x	x	15.3%
CC(=O)Nc1ccc(N(CC(O)Cn2c3ccccc3c3ccccc32)S(=O)(=O)c2ccc(C)cc2)cc1 (stereo not drawn)	10µM*	-25.5%	4.7%	-25.5%	22.4%
C/C(=C\c1ccc(C)o1)C(=O)c1c(C)cc(C)[nH]c1=O	50.1µM*	x	19.6%	-19.1%	31.6µM*
CCCCOC(=O)/C=C\C(=O)OCCCC	24.4%[59 µM]	-8.0%	54.8%	5.4%	-2.3%
O=C(CNCc1ccc(Cl)cc1)Nc1ccc(C(=O)N2CCCCCC2)cc1	7.94µM*	50.1µM*	u	3.55µM*	-20.6%
S=c1[nH]nc(Cc2c[nH]c3ccccc23)o1	1.58µM*	-3.8%	13.3%	79.4µM*	-9.6%
C#CCOCCOCCOCCNc1nc(N2CCN(C(=O)[C@H](C)n3cc(CCC(=O)O)nn3)CC2)nc(N2CCN(C(=O)[C@H](Cc3ccc(O)cc3)n3cc(CCO)nn3)CC2)n1	x	x	25.8%	-33.8%	x
C=CCn1c(-c2cccn(Cc3cccc(Cl)c3)c2=O)n[nH]c1=S	11.2µM*	-2.8%	7.9%	20µM*	4.8%
COC(=O)CC1c2ccccc2C=C(C)N1C(=O)OC (stereo not drawn)	x	x	x	x	12.4%
COc1ccccc1NC(=O)NC1CCCCCCC1	-2.3%	-10.0%	29.2%	-11.0%	7.8%
O=C(CSc1nnnn1-c1ccccc1)NCCCN1CCCC1=O	x	x	2.7%	-12.4%	x
COc1ccccc1C(=O)NC(=S)Nc1ccc(N2CCOCC2)c(Cl)c1	8.91µM*	-32.7%	-11.1%	-35.6%	31.6µM*
